Data published in PMC4336329 (PLoS ONE, 2015).
Out of some 310,000 compounds screened, about 14,000 (4.5%) showed an effect of 50% or more. Effects have a minus sign here. This excerpt belongs to a sample that is enriched for strong results.

Biological target: human ether-à-go-go-related gene (hERG) potassium channel (human, UniProt Q12809)
Test: primary screen, population patch clamp on CHO cells stably expressing hERG; higher = less effect of the substance
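Also: peak tail current of the secondary pulse compared with the same well before compound.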

Chain of human ether-à-go-go-related gene (hERG) potassium channel (Q12809 whole entry, looked up): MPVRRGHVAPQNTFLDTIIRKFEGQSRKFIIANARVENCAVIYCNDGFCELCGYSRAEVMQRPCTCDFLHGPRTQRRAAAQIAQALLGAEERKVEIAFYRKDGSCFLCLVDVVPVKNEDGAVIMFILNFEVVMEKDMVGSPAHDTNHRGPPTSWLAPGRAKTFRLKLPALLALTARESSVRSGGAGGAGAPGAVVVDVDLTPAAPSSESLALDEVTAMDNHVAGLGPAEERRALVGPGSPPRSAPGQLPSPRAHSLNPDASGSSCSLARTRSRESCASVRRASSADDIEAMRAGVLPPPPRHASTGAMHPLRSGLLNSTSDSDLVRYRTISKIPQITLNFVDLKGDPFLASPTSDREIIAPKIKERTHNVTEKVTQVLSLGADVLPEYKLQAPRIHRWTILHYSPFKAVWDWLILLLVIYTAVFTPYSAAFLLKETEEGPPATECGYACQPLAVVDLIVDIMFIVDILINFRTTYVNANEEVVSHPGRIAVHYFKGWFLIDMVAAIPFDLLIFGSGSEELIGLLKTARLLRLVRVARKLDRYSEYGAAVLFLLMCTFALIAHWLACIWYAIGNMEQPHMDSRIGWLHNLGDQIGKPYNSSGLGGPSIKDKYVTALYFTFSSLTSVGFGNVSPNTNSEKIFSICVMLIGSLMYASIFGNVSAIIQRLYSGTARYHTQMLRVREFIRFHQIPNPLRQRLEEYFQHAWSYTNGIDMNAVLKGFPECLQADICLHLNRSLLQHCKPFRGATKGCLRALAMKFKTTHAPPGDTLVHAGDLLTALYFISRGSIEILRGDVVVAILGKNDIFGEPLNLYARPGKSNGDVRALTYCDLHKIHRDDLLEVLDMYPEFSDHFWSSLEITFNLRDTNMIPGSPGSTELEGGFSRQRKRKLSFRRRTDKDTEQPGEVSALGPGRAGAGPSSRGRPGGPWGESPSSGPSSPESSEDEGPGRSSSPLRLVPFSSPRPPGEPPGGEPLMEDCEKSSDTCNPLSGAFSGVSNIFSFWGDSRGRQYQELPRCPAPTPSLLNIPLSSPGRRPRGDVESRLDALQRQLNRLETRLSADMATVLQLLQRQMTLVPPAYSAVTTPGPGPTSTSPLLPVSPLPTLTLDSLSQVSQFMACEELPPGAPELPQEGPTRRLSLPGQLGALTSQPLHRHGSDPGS

| Compound | hERG current change (%, negative = inhibition) at 10uM [%] |
| --- | --- |
| COc1ccc(CCn2c(=N)c(C(=O)N3CCN(C)CC3)cc3c(=O)n4ccccc4nc32)cc1 | -76.2 |
| O=S(=O)(c1cccs1)N1CCN(c2ccc(F)cc2)CC1 | -43.1 |
| CCC(CC)COC(=O)C1=C(C)NC(=O)NC1c1ccc([N+](=O)[O-])cc1 (stereo not shown) | 11.6 |
| CCOc1ccc(CN(C)C(=O)c2ccc(NC(=O)CC3SC(N4CCCC4)=NC3=O)cc2)cc1 (stereo not shown) | 7.53 |
| CN(C)c1ccnc(N(Cc2ccccc2)Cc2ccccc2)c1C#N.Cl | -6.74 |
| Fc1ccc(N2CCN(c3nc(-c4ccco4)cc(C(F)(F)F)n3)CC2)cc1 | 15.2 |
| Clc1ccc(OCCOCCOc2cccc3cccnc23)c(Br)c1 | 0.0859 |
| c1coc(-c2nc3c4c5c(sc4ncn3n2)CCCC5)c1 | 10.6 |
| Cc1ccc(C(O)c2ccc(-n3ccnc3)cc2)cc1 (stereo not shown) | -1.74 |
| COc1cc(Nc2nc(SCC#N)nc3ccccc23)cc(OC)c1OC | -32 |
| COc1ccsc1NC(=O)OCc1ccc(Cl)cc1 | -77.8 |
| CN1CCN(C(=O)c2cc3nc(-c4ccccc4)cc(-c4ccccc4)n3n2)CC1 | -38.3 |
| Cc1cccc(NC(=O)COc2cccc3c2CCN(Cc2ccccc2)C3=O)c1C | -5.8 |
| Clc1ccc(CN2CCc3c([nH]c4ccccc34)C2)cc1Cl | -28.2 |
| COc1ccc(OC)c(Nc2c3c(nc4ccccc24)CCC3)c1 | -67.8 |
| CCNC(=O)N1CCC(c2nc3ccccc3s2)CC1 | 10.3 |
| O=C(C(=O)N1CCN(Cc2ccc3c(c2)OCO3)CC1)c1c[nH]c2ccccc12 | -11.6 |
| CCOc1ccc(NC2OCC(O)C(O)C2O)c([N+](=O)[O-])c1 (stereo not shown) | 33.2 |
| Cl.c1ccc(C(c2nnnn2Cc2ccco2)N2CCN(C3CCCC3)CC2)cc1 (stereo not shown) | -53.5 |
| O=C(CSc1nc(=O)n(CCCN2CCOCC2)c2c1CCCC2)Nc1cccc(Cl)c1 | -62.2 |
| COc1cc(OC)cc(OC(=O)C2CCN(C(=O)c3ccc(F)cc3)CC2)c1 | -7.47 |
| CN(C)c1ccc(NC(=O)c2ccc(COc3cccc(Cl)c3)o2)cc1 | 0.95 |
| CN(CCCOc1ccccc1F)Cc1ccccc1.O=C(O)C(=O)O | -57.3 |
| O/N=C1/C2C3CC4C5C3C1C5C1(OCCO1)C42 (stereo not shown) | 4.44 |
| COc1ccc(S(=O)(=O)NCCc2cc3ccc(C)c(C)c3[nH]c2=O)cc1 | 17.2 |
